Consider seven compounds from PubChem BioAssay (Tox21).

Unmarked numbers belong to inactive results. Inconclusive results are not listed. The source made the active and inactive calls. Unless noted, the call rests on the fitted dose curve; in most records, active means well fitted curve in the direction sought with a large enough effect in the repeat runs; inconclusive means weak or mixed curves; inactive means no such curve, though single readings can be large; an effect the other way counts as inactive or inconclusive.

Assay [1] deals with Progesterone receptor (Homo sapiens) (UniProt P06401). Description: qHTS assay to identify small molecule agonists of the progesterone receptor (PR) signaling pathway (AID 1346784; calls by dose curve; further: nearly all actives have a fitted effect of over 30% in size). The procedure, abridged:
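Reporter assay, GripTite PR-UAS-bla HEK 293T cells: 16 hr exposure to DMSO-dissolved compounds at 37C, 5% CO2, in steroid-depleted (2% charcoal-stripped FBS) medium; beta-lactamase measured by FRET fluorescence.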
For orientation: qHTS replaces the single test concentration by a dilution series.

The target is the same in assay [2]. Description: qHTS assay to identify small molecule antagonists of the progesterone receptor (PR) signaling pathway (AID 1346795; active means well fitted inhibition curve with a large enough effect in the signal ratio in the repeat runs, not every such curve was filed as active; the % refers to the signal ratio). The procedure, abridged: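 Stimulus R5020 at 1 nM final; cells HEK293T PR-UAS-bla; medium with 2% charcoal-stripped FBS; compound exposure 16 hr at 37C, 5% CO2; detection by FRET beta-lactamase substrate, 2 hr, room temperature.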
Assay [3] can be described thus: qHTS assay to identify small molecule antagonists of the progesterone receptor (PR) signaling pathway - cell viability counter screen (AID 1346798). Further: series mostly up to about 92 µM; nearly all actives have a fitted effect of over 50% in size. Put shortly:
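In the same plates used for the beta-lactamase readout, cell viability of compound- and R5020-treated PR-UAS-bla HEK293T cells (16 hr, 37C) was assessed by CellTiter-Glo luminescence.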

Assay [4] in a line: qHTS assay to identify small molecule agonists of the progesterone receptor (PR) signaling pathway - cell viability counter screen (AID 1346799; calls by dose curve; further: nearly all actives have a fitted effect of over 45% in size). The procedure, abridged:
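Multiplexed viability read: CellTiter-Glo luminescence, 30 min RT, following LiveBLAzer FRET measurement on PR-UAS-bla HEK293T cells exposed to compounds 16 hr.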

Assay [5] can be described thus: qHTS assay to identify small molecule antagonists of the TGF-beta/Smad signaling pathway - cell viability counter screen (AID 1346824). Further: nearly all actives have a fitted effect of over 50% in size. Put shortly: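 SBE-bla HEK 293T cells were plated overnight at 37 C, then given compounds in DMSO plus TGF-beta1 (added as 0.25 ng/mL solution) for 5 hr. After the bla read, CellTiter-Glo was added to the same wells and luminescence read after 30 min at room temperature.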

Assay [6] is described as follows: qHTS assay to identify small molecule agonists of the TGF-beta/Smad signaling pathway - cell viability counter screen (AID 1346829). Further: top concentration of the series differs between compounds; nearly all actives have a fitted effect of over 45% in size. Put shortly: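 Luminescence from CellTiter-Glo, read after a 30 min room-temperature incubation, gives cell viability of SBE-bla HEK 293T cells treated 5 hr with compounds at 37 C.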
Assay [7] can be described thus: qHTS assay to identify small molecule agonists of the TGF-beta/Smad signaling pathway (AID 1346859; active means well fitted activation curve with a large enough effect in the signal ratio in the repeat runs, not every such curve was filed as active; the % refers to the signal ratio; further: series mostly up to about 77 µM). Put shortly: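 Screening used HEK 293T SBE-bla cells at 4,000/well. Test agents: 5 hr, 37 C. Detection: FRET substrate, 2 hr RT, then excitation 405 nm with emissions at 460 and 530 nm.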
In assay [8] the target is Thyrotropin-releasing hormone receptor (Homo sapiens) (UniProt P34981). Description: qHTS assay to identify small molecule antagonists of the thyrotropin-releasing hormone receptor (TRHR) signaling pathway (AID 1346877; active means well fitted inhibition curve with a large enough effect in the repeat runs, not every such curve was filed as active; further: series mostly up to about 51 µM). The procedure, abridged: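 In this cell-based calcium flux format, HEK293 cells expressing TRHR received test compound for 5 min before the agonist TRH (1 nM final). Dye loading lasted 2 h at 37 °C.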

For assay [9] the target is unchanged. Description: qHTS assay to identify small molecule agonists of the thyrotropin-releasing hormone receptor (TRHR) signaling pathway (AID 1346891; calls by dose curve; further: series mostly up to about 58 µM). The procedure, abridged:
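Readout was intracellular calcium fluorescence in TRHR-Hek293 cells. Cells were incubated 18 h, dye-loaded 2 h at 37 °C, and treated with compound in agonist mode.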

Assay [10] in a line: Caspase-3/7 induction in HepG2 cells by small molecules, qHTS assay (AID 1346978). Further: nearly all actives have a fitted effect of over 15% in size. The procedure, abridged:
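Wild-type HepG2 cells (2,000/well) were settled 5 h at 37 C, 5% CO2, then exposed to compounds in DMSO for 17 h. Caspase-3/7 activity was read by luminescence 30 min after adding Caspase-Glo 3/7 reagent at room temperature.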

Assay [11] can be described thus: Caspase-3/7 induction in CHO-K1 cells by small molecules, qHTS cell viability counter screen (AID 1346979). Further: nearly all actives have a fitted effect of over 35% in size. The procedure, abridged: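 Following a 5hr settling period, CHO-K1 cells at 1,500 per well received DMSO-dissolved compounds. Cell viability was quantified 16hr later by CellTiter-Fluor fluorescence, measured after 1hr with reagent at 37C.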
Assay [12] in a line: Caspase-3/7 induction in CHO-K1 cells by small molecules, qHTS assay (AID 1346980). Further: nearly all actives have a fitted effect of over 15% in size. The procedure, abridged:
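Wild-type cells were seeded at 1,500 per well and settled 5 hr at 37 C, 5% CO2, then exposed to DMSO-dissolved compounds for 17 hr. Caspase-Glo 3/7 reagent was added, and luminescence was read after 30min at room temperature.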

Assay [13] is described as follows: Caspase-3/7 induction in HepG2 cells by small molecules, qHTS cell viability counter screen (AID 1346981). Further: series mostly up to about 92 µM; nearly all actives have a fitted effect of over 30% in size. The procedure, abridged: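 Counter screen for cytotoxicity: HepG2 exposed 16 hr to compounds, then CellTiter-Fluor viability signal (fluorescence, 1 hr reagent incubation).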
The target of assay [14] is Nuclear receptor subfamily 1 group I member 2 (Homo sapiens) (UniProt O75469). The experiment in a line: Human pregnane X receptor (PXR) small molecule agonists, qHTS assay (AID 1346982). Further: nearly all actives have a fitted effect of over 35% in size. Further: potency means the concentration at half of the fitted maximal effect. Put shortly: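 Luminescence (ONE-Glo, 30 min RT) after 24 hr compound exposure of PXR-Luc HepG2 cells; cells rested 5 hr post-plating in 5% charcoal-stripped FBS medium.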
Assay [15] addresses Nuclear receptor subfamily 1 group I member 2 (Rattus norvegicus) (UniProt Q9R1A7). Description: Rat pregnane X receptor (rPXR) activation by small molecules, qHTS assay (AID 1346983). Further: nearly all actives have a fitted effect of over 20% in size. The note with it: rPXR luciferase reporter cells, One-Glo luminescence, 24 h; max activation: active compounds read high. The procedure, abridged:
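Cell-based rPXR luciferase reporter assay, 2,000 cells per well, rested 5hr at 37 C before compound addition in DMSO, then 24 hr at 37 C. One-Glo reagent was added and luminescence read after 30 min at room temperature.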

The target of assay [16] is Nuclear receptor subfamily 1 group I member 2 (Homo sapiens) (UniProt O75469). The experiment in a line: CYP3A4 induction through human pregnane X receptor (PXR) by small molecules, qHTS assay (AID 1346984). Further: nearly all actives have a fitted effect of over 40% in size. The procedure, abridged: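 DPX-2 reporter cells; 24h cpd, 37C; Luciferin-IPA 3uM final x3h; One-Glo 30 min RT; lumi read.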
Assay [17] has as its target Cytochrome P450 2C19 (Homo sapiens) (UniProt P33261). The experiment in a line: Cytochrome P450 Family 2 Subfamily C Member 19 (CYP2C19) small molecule antagonists: luciferase reporter qHTS assay (AID 1671197). Further: nearly all actives have a fitted effect of over 65% in size. Further: potency means the concentration at half of the fitted maximal effect. On activity change, negative = inhibition: series mostly up to about 120 µM. Put shortly: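 CYP2C19 P450-Glo, 1536-well qHTS. Cpd + enzyme/proluciferin substrate 10 min RT; + NADPH regen, 37C 1 h; stop with luciferin detection reagent, 20 min RT, luminescence (RLU). Pos ctrl ketoconazole.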
On the technique in general: Reporter assays use an easily measured gene product as a stand-in for the process of interest.

A short description of assay [18]: Human pregnane X receptor (PXR) small molecule agonists, qHTS cell viability counter screen (AID 1346977). Further: nearly all actives have a fitted effect of over 50% in size. Put shortly:
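In each well, the PXR reporter HepG2 line was checked for viability: CellTiter-Fluor reagent added 23hr post-dosing, fluorescence read after 1hr incubation at 37C.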

Assay [19] addresses Cytochrome P450 2D6 (Homo sapiens) (UniProt P10635). The experiment in a line: Cytochrome P450 Family 2 Subfamily D Member 6 (CYP2D6) small molecule antagonists: luciferase reporter qHTS assay (AID 1671196). Further: series mostly up to about 120 µM; nearly all actives have a fitted effect of over 50% in size. The procedure, abridged: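 Inhibition of CYP2D6 was gauged by loss of luminescence, since light produced tracks the luciferin generated from a proluciferin substrate. A 10 min room-temperature preincubation preceded 1 h NADPH-supported turnover.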
On the % scale 0 is the no-effect control and ±100 the full control effect.

Chain of Cytochrome P450 2C19 (Homo sapiens) (P33261 whole entry, looked up): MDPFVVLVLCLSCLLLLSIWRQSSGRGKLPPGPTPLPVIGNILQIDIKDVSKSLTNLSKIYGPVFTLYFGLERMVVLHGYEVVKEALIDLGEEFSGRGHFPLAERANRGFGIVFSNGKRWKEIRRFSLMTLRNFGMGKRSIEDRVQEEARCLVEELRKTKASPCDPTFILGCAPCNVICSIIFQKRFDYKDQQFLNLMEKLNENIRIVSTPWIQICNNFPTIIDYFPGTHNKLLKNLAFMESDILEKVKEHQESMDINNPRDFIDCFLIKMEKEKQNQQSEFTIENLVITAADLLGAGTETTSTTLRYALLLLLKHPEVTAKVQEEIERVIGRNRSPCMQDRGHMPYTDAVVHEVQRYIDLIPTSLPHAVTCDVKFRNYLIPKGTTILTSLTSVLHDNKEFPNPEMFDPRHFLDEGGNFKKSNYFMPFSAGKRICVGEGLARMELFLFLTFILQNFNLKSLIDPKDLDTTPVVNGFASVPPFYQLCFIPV
Chain of Thyrotropin-releasing hormone receptor (Homo sapiens) (P34981 whole entry, looked up): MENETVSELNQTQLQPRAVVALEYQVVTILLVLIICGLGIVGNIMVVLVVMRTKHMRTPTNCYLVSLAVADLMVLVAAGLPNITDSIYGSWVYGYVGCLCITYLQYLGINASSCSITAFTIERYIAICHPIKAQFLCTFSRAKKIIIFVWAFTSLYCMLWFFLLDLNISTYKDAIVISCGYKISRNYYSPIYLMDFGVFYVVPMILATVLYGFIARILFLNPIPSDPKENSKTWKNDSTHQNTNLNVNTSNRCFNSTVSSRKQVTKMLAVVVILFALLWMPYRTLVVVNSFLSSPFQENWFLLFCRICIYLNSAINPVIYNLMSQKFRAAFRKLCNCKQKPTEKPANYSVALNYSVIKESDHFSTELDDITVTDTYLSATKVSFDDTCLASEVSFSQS
Chain of Progesterone receptor (Homo sapiens) (P06401 whole entry, looked up): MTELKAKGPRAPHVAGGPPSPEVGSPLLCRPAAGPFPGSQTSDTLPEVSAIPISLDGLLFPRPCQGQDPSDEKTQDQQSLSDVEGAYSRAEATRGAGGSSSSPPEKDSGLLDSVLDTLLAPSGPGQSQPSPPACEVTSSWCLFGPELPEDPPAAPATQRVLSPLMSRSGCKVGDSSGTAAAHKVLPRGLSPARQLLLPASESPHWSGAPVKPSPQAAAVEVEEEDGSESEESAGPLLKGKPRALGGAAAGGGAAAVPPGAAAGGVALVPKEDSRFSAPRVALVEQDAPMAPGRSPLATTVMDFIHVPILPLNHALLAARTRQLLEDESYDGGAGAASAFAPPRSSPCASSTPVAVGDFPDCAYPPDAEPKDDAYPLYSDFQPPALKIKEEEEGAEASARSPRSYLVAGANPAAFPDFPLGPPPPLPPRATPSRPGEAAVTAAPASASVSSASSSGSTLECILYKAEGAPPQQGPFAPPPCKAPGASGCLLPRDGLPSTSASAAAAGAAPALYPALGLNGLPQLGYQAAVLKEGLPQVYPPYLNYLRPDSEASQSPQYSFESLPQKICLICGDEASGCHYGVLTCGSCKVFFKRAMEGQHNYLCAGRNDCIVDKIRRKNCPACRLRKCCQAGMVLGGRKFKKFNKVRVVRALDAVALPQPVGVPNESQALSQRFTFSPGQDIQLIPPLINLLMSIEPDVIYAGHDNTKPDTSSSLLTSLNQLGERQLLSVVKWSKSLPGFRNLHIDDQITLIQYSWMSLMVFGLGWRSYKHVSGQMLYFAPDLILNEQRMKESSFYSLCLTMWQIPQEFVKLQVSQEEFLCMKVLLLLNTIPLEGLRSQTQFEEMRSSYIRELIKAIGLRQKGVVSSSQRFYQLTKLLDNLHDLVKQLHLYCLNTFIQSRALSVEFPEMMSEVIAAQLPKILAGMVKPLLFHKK
Chain of Cytochrome P450 2D6 (Homo sapiens) (P10635 whole entry, looked up): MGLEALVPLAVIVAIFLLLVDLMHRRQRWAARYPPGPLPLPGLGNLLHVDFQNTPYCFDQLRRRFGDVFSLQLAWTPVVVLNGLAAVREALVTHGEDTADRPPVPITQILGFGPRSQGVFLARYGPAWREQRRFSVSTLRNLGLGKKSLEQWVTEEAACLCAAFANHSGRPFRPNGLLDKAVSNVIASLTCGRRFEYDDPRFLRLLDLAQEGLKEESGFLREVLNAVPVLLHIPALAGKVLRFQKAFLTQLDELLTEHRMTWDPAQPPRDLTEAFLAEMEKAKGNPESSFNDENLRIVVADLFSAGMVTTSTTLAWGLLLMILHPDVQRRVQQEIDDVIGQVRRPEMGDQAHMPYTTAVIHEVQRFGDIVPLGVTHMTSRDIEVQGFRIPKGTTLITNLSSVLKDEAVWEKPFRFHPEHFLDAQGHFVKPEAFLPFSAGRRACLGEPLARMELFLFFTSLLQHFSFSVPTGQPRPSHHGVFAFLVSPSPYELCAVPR
Chain of Nuclear receptor subfamily 1 group I member 2 (Rattus norvegicus) (Q9R1A7 whole entry, looked up): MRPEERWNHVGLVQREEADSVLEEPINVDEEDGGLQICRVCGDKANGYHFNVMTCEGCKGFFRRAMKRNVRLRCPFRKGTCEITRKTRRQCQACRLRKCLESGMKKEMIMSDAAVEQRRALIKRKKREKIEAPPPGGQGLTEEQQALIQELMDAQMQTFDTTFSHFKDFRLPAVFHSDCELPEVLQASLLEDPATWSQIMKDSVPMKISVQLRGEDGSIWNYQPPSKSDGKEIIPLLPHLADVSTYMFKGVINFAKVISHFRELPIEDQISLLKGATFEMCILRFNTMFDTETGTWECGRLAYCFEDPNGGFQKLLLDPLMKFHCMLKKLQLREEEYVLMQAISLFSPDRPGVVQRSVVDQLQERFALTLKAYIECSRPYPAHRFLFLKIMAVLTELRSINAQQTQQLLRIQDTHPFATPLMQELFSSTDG
Chain of Nuclear receptor subfamily 1 group I member 2 (Homo sapiens) (O75469 whole entry, looked up): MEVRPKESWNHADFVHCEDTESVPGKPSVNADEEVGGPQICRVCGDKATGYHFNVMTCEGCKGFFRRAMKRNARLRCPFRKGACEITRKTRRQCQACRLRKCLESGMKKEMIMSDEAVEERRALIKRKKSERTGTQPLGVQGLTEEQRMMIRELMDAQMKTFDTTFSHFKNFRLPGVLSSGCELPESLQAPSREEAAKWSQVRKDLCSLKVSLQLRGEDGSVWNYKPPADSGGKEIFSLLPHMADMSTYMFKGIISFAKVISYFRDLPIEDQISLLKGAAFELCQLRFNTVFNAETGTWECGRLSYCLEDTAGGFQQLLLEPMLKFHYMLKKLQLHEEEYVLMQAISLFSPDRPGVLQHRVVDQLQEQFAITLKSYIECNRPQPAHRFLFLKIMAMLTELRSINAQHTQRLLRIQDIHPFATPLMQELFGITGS

As for `Cc1cc(CC(=O)O)c(C)n1-c1ccc(Cl)cc1`, the compound was classed as inactive in assay [1], in [7], in assay [8] and in [10]. The Potency entry in assay [2], in assay [3], in [4], in [5], in [6] and in [9] was “inactive” throughout. Also, the Potency result in [11], in [12], in assay [13], in [14] and in [16] was “inactive” in each case. Moreover, in [15], the max activation was 0.177%.

As to `CCCCCCc1ccc(N)cc1`, the result in assay [1], in [7], in [8] and in assay [10] was inactive. Besides, the Potency entry in assay [2], in [3], in assay [4], in assay [5], in [6] and in assay [11] was “inactive” in each case. Further, in assay [12], the Potency entry is “inactive”. The values for the Potency in assay [14] and in [17] were 30.6 µM (active) and 3.56 µM (active), respectively.

For `Cc1ccccn1`, the compound was called inactive in [1], in assay [7], in assay [8] and in assay [10]. The Potency entry in [2], in assay [3], in assay [4], in assay [5], in assay [6] and in assay [9] was “inactive” throughout. Also, the Potency entry in [11], in assay [12] and in [13] was “inactive” in each case. The max activation in assay [15] was -5.22%.

Regarding `N#CCc1cccc(C(F)(F)F)c1`, the compound was classed as inactive in assay [1], in assay [7], in assay [8] and in [10]. Moreover, the Potency entry in assay [2], in [3], in assay [4], in assay [5], in assay [6] and in assay [18] was “inactive” each time. Besides, the Potency result in assay [12], in assay [13], in assay [14], in [19] and in assay [17] was “inactive” throughout.

On to `CC(=O)O[C@H]1C[C@@H]2CC[C@@H]3[C@H](CC[C@@]4(C)[C@H]3C[C@H]([N+]3(C)CCCCC3)[C@@H]4OC(C)=O)[C@@]2(C)C[C@@H]1N1CCCCC1`, for which the compound was classed as inactive in assay [1], in [7] and in [8]. The Potency result in assay [2], in assay [3], in [4], in [5], in assay [6] and in assay [18] was “inactive” throughout. Also, the Potency entry in assay [11], in [12], in assay [13], in [14], in assay [16] and in assay [17] was “inactive” in each case. Also, in assay [15], the max activation was -3.12%.

As for `CCCCCCCCCCCCCCCCCBr`, the activation was -0.0997% [at 19 µM] in assay [1], 2.19% [at 15.8 µM] in assay [7] and 1.46% [at 19 µM] in assay [14]. Also, the activity change, negative = inhibition in assay [2] is 0.192% [at 18.9 µM]; in [19] it was -1.15% [at 23.6 µM]; in [17], 4.88% [at 23.6 µM]. For the same compound, the activity change, negative = cytotoxicity in [3] is -0.341% [at 18.9 µM]; in assay [4] it was 10.6% [at 19 µM]; in assay [6] it was 0.567% [at 15.8 µM]; in [18], 1.63% [at 19 µM]; in [11], 6.07% [at 19 µM]; in assay [13], 2.8% [at 19 µM]. The viability change, negative = cytotoxic in assay [5] was 1.56% [at 15.8 µM]. Besides, in [8], the activity, negative = inhibition was -2.78% [at 10.5 µM]. For the same compound, the caspase activation in assay [10] was 0.0731% [at 19 µM]. Also, the caspase-3/7 activation in assay [12] was -0.258% [at 19 µM].

Regarding `CC(=O)SCc1ccco1`, the outcome in [1], in [7], in assay [8] and in [10] was inactive. For the same compound, the Potency entry in [2], in assay [3], in assay [4], in assay [5], in assay [6] and in assay [9] was “inactive” each time. The Potency entry in assay [11], in assay [12], in assay [13], in [14] and in assay [19] was “inactive” throughout.
